According to PubChem BioAssay (Tox21):
Results filed as inconclusive are left out. Active and inactive are the calls of the source. Unless noted, calls follow the shape of the dose curve; as a rule, active = well fitted curve in the direction sought with a large enough effect in the repeat runs; inconclusive = weak or mixed curves; inactive = no such curve, though single readings can be large; an effect the other way counts as inactive or inconclusive.

Columns and labels:
[1] = qHTS assay to identify small molecule antagonists of the thyroid receptor (TR) signaling pathway - cell viability counter screen (AID 743064); also: nearly all actives have a fitted effect of over 50% in size; also: potency is read from the fitted curve at half-maximal effect
How it was run: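 Plate GH3.TRE-Luc cells; incubate 4 h at 37 °C; add compound, then T3 to 1 nM final; incubate 23.5 h; add CellTiter-Fluor; incubate 30 min at 37 °C, 5% CO2; read fluorescence.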

[2] = qHTS assay to identify small molecule antagonists of the thyroid receptor (TR) signaling pathway (AID 743065); also: nearly all actives have a fitted effect of over 55% in size; also: potency is read from the fitted curve at half-maximal effect
How it was run: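 GH3.TRE-Luc rat pituitary cells carrying two TR response elements driving luciferase were plated for 4 h, given compound plus 1 nM T3 (final), and incubated 23.5 h at 37 C. ONE-Glo luminescence measured reporter inhibition; CellTiter-Fluor fluorescence tracked cytotoxicity.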

[3] = system: thyroid hormone receptor (rat, GH3 cells); assay: qHTS assay to identify small molecule agonists of the thyroid receptor (TR) signaling pathway (AID 743066; calls by dose curve)
[4] = molecular target: Estrogen receptor (Homo sapiens) (UniProt P03372); assay: qHTS assay to identify small molecule antagonists of the estrogen receptor alpha (ER-alpha) signaling pathway (AID 743069; active = well fitted curve in the direction sought with a large enough effect in the signal ratio in the repeat runs, not every such curve was filed as active; the % refers to the signal ratio)
How it was run: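 HEK293 cells stably carrying an ER-alpha-UAS-bla beta-lactamase reporter were pre-cultured overnight in 2% charcoal-stripped FBS medium. Test compounds in DMSO were added together with 17beta-estradiol for 18 hr at 37C. Read-out was fluorescence after 2 hr with LiveBLAzer B/G FRET substrate at room temperature.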

[5] = qHTS assay to identify small molecule antagonists of the estrogen receptor alpha (ER-alpha) signaling pathway - cell viability counter screen (AID 743074; calls by dose curve; also: nearly all actives have a fitted effect of over 45% in size)
[6] = molecular target: Estrogen receptor (Homo sapiens) (UniProt P03372); assay: qHTS assay to identify small molecule agonists of the estrogen receptor alpha (ER-alpha) signaling pathway (AID 743075; calls by dose curve)
[7] = molecular target: Estrogen receptor (Homo sapiens) (UniProt P03372); assay: qHTS assay to identify small molecule agonists of the estrogen receptor alpha (ER-alpha) signaling pathway using the BG1 cell line (AID 743079); conditions: BG1Luc4E2 cells, ERE-luciferase agonist, 22 h; activation: at 70.3 µM (top of the series); also: nearly all actives have a fitted effect of over 20% in size; also: potency is read from the fitted curve at half-maximal effect
[8] = qHTS assay to identify small molecule antagonists of the estrogen receptor alpha (ER-alpha) signaling pathway using the BG1 cell line (AID 743080; calls by dose curve;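 also: BG1 cells stimulated with 17beta-estradiol alongside compound; nearly all actives have a fitted effect of over 25% in size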)
How it was run: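 BG1-Luc-4E2 cells (endogenous full-length ER-alpha, stable 4×ERE-luciferase) were starved 5 days in phenol-red-free medium with 10% charcoal-stripped FBS, plated 24 h, then given compound plus 17beta-estradiol for 21.5 h at 37 C; ONE-Glo luminescence read after 30 min.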

[9] = qHTS assay to identify small molecule antagonists of the estrogen receptor alpha (ER-alpha) signaling pathway using the BG1 cell line - cell viability counter screen (AID 743081);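 also: compound given together with 17beta-estradiol as the ER stimulus; nearly all actives have a fitted effect of over 45% in size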
Aromatase (Homo sapiens) = Aromatase (Homo sapiens) (UniProt P11511); assay: qHTS assay to identify aromatase inhibitors (AID 743083); also: nearly all actives have a fitted effect of over 55% in size
% is scaled to controls: 0 for no effect and ±100 for the full control effect.

Chain of Aromatase (Homo sapiens) (P11511 whole entry, looked up): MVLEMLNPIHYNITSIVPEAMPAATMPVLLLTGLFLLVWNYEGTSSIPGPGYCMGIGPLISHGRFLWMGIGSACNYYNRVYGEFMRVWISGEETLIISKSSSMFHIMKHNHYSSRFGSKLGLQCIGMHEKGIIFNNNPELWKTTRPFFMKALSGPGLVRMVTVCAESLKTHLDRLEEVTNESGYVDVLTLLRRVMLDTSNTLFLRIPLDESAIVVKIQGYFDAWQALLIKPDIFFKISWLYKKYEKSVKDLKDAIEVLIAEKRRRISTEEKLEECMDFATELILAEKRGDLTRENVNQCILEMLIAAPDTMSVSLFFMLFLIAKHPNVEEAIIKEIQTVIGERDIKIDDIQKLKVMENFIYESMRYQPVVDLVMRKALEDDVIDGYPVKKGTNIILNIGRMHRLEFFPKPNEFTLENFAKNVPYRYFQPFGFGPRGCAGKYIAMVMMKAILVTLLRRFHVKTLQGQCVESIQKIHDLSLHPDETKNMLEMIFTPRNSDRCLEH
Chain of Estrogen receptor (Homo sapiens) (P03372 whole entry, looked up): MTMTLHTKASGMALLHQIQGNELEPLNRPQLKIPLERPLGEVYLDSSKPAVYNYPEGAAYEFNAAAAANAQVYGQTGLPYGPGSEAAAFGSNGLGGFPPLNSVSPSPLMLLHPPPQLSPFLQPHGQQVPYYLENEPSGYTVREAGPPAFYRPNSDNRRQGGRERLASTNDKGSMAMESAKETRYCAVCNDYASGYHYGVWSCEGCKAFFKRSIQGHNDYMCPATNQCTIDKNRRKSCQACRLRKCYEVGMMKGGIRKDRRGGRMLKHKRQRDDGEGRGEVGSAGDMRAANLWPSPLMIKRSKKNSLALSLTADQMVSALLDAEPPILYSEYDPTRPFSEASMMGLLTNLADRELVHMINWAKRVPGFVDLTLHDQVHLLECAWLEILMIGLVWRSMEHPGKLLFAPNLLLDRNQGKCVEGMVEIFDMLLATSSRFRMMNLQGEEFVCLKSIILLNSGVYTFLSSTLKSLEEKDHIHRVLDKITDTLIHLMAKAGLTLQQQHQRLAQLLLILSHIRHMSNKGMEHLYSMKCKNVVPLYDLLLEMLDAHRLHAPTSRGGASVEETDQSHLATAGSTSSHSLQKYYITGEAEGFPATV

CC(Cl)C(Cl)Cl (centres undefined)
inactive: Potency [1] | Potency [2] | outcome [3] | Potency [4] | Potency [5] | Potency [6] | Potency [7] | Potency [8] | Potency [9] | Potency (Aromatase (Homo sapiens))

Cc1nc2ccccc2s1
inactive: Potency [1] | Potency [2] | outcome [3] | Potency [4] | Potency [5] | Potency [6] | Potency [7] | Potency [8] | Potency [9] | Potency (Aromatase (Homo sapiens))

COC(=O)[C@@H]1CC2=CC(=O)CC[C@]2(C)[C@@]23O[C@@H]2C[C@@]2(C)[C@@H](CC[C@@]24CCC(=O)O4)[C@H]13
inactive: Potency [1] | Potency [2] | outcome [3] | Potency [4] | Potency [5] | Potency [6] | Potency [7] | Potency [8] | Potency [9] | Potency (Aromatase (Homo sapiens))

CC(COc1ccc(C(C)(C)C)cc1)OS(=O)OCCCl (centres undefined)
inactive: Potency [1] | Potency [2] | outcome [3] | Potency [4] | Potency [5] | Potency [6] | Potency [7] | Potency [8] | Potency [9] | Potency (Aromatase (Homo sapiens))

Cc1occc1C(=O)Nc1ccc(C(=O)N2CCC(F)(F)/C(=C\C(=O)N3CCC(N4CCCCC4)CC3)c3ccccc32)cc1
active: Potency [1] 17 µM | Potency [2] 19.1 µM
inactive: outcome [3] | Potency [4] | Potency [5] | Potency [6]

Cc1ccnc2ccccc12
inactive: Potency [1] | Potency [2] | outcome [3] | Potency [4] | Potency [5] | Potency [6] | Potency [7] | Potency [8] | Potency [9] | Potency (Aromatase (Homo sapiens))

COc1ccc(CCC(=O)c2c(O)cc(O[C@@H]3O[C@H](CO)[C@@H](O)[C@H](O)[C@H]3O[C@@H]3O[C@@H](C)[C@H](O)[C@@H](O)[C@H]3O)cc2O)cc1O
inactive: Potency [1] | Potency [2] | outcome [3] | Potency [4] | Potency [5] | Potency [6] | Potency [7] | Potency [8] | Potency [9] | Potency (Aromatase (Homo sapiens))

CC1=CC(O)CC(C)(C)C1 (centres undefined)
inactive: Potency [1] | Potency [2] | outcome [3] | Potency [4] | Potency [5] | Potency [6] | Potency [7] | Potency [8] | Potency [9] | Potency (Aromatase (Homo sapiens))

CCC(=O)OC/C=C/c1ccccc1
active: Potency [7] 68.6 µM
inactive: Potency [1] | Potency [2] | outcome [3] | Potency [4] | Potency [5] | Potency [6] | Potency [8] | Potency [9] | Potency (Aromatase (Homo sapiens))

O=C(O)c1cccnc1C(=O)O
inactive: Potency [1] | Potency [2] | outcome [3] | Potency [4] | Potency [5] | Potency [6] | Potency [7] | Potency [8] | Potency [9] | Potency (Aromatase (Homo sapiens))

CC#N
inactive: Potency [1] | Potency [2] | outcome [3] | Potency [4] | Potency [5] | Potency [6] | Potency [7] | Potency [8] | Potency [9] | Potency (Aromatase (Homo sapiens))

CC(C)CCCC(=O)O
inactive: Potency [1] | Potency [2] | outcome [3] | Potency [4] | Potency [5] | Potency [6] | Potency [7] | Potency [8] | Potency [9] | Potency (Aromatase (Homo sapiens))

O=Cc1c(Cl)cccc1Cl
inactive: Potency [1] | Potency [2] | outcome [3] | Potency [4] | Potency [5] | Potency [6] | Potency [7] | Potency [8] | Potency [9] | Potency (Aromatase (Homo sapiens))

OCC1CC=CCC1 (centres undefined)
inactive: Potency [1] | Potency [2] | outcome [3] | Potency [4] | Potency [5] | Potency [6] | Potency [7] | Potency [8] | Potency [9] | Potency (Aromatase (Homo sapiens))

C=CCOC(=O)/C=C\C(=O)OCC=C
inactive: Potency [1] | Potency [2] | outcome [3] | Potency [4] | Potency [5] | Potency [6] | Potency [7] | Potency [8] | Potency [9] | Potency (Aromatase (Homo sapiens))

O=C(O)Cc1ccc(-c2ccccc2)cc1
inactive: Potency [1] | Potency [2] | outcome [3] | Potency [4] | Potency [5] | Potency [6] | Potency [7] | Potency [8] | Potency [9] | Potency (Aromatase (Homo sapiens))

CCOC(=O)CC(=O)C(=O)OCC
inactive: Potency [1] | Potency [2] | outcome [3] | Potency [4] | Potency [5] | Potency [6] | Potency [7] | Potency [8] | Potency [9] | Potency (Aromatase (Homo sapiens))

CCC(C(=O)OCCOCCN(CC)CC)c1ccccc1 (centres undefined)
inactive: Potency [1] | Potency [2] | outcome [3] | Potency [4] | Potency [5] | Potency [6] | Potency [7] | Potency [8] | Potency [9] | Potency (Aromatase (Homo sapiens))

OCCSc1ccccc1
inactive: Potency [1] | Potency [2] | outcome [3] | Potency [4] | Potency [5] | Potency [6] | Potency [7] | Potency [8] | Potency [9] | Potency (Aromatase (Homo sapiens))

CCCCCCCCCOC(C)=O
inactive: Potency [1] | Potency [2] | outcome [3] | Potency [4] | Potency [5] | Potency [6] | Potency [7] | Potency [8] | Potency [9] | Potency (Aromatase (Homo sapiens))

CCCCCC=CCC=CCCCCCCCC(=O)OCC
inactive: Potency [1] | Potency [2] | outcome [3] | Potency [4] | Potency [5] | Potency [6] | Potency [7] | Potency [8] | Potency [9] | Potency (Aromatase (Homo sapiens))

CCCCCCCCCCCCCCCCBr
inactive: Potency [1] | Potency [2] | outcome [3] | Potency [4] | Potency [5] | Potency [6] | Potency [7] | Potency [8] | Potency [9] | Potency (Aromatase (Homo sapiens))

CO[Si](C)(OC)OC
inactive: Potency [1] | Potency [2] | outcome [3] | Potency [4] | Potency [5] | Potency [6] | Potency [7] | Potency [8] | Potency [9] | Potency (Aromatase (Homo sapiens))

CN1CCN(c2c(F)cc3c(=O)c(C(=O)O)cn4c3c2OCN4C)CC1
active: Potency [7] 23.7 µM
inactive: Potency [1] | Potency [2] | outcome [3] | Potency [4] | Potency [5] | Potency [6] | Potency [8] | Potency [9] | Potency (Aromatase (Homo sapiens))

CCC1(C)CC(=O)NC1=O (centres undefined)
inactive: Potency [1] | Potency [2] | outcome [3] | Potency [4] | Potency [5] | Potency [6] | Potency [7] | Potency [8] | Potency [9] | Potency (Aromatase (Homo sapiens))

CC(N)CN (centres undefined)
inactive: Potency [1] | Potency [2] | outcome [3] | Potency [4] | Potency [5] | Potency [6] | Potency [7] | Potency [8] | Potency [9] | Potency (Aromatase (Homo sapiens))

C=CCCCCCCCCCCCCCCCC
inactive: activity change, negative = cytotoxic [1] -9.44% [at 8.44 µM] | activity, negative = inhibition [2] -26.3% [at 8.44 µM] | activation [3] -0.275% [at 8.08 µM] | activity, negative = inhibition [4] 10.1% [at 6.71 µM] | activity, negative = cytotoxicity [5] -5.03% [at 6.72 µM] | activation [6] -3.79% [at 6.71 µM] | activation [7] 4.88% [at 8.47 µM] | activity change, negative = inhibition [8] 2.27% [at 8.47 µM] | activity change, negative = cytotoxicity [9] 4.81% [at 8.47 µM] | activity, negative = inhibition (Aromatase (Homo sapiens)) 12.3% [at 8.47 µM]

CC(CCO)CCc1ccccc1 (centres undefined)
inactive: Potency [1] | Potency [2] | outcome [3] | Potency [4] | Potency [5] | Potency [6] | Potency [7] | Potency [8] | Potency [9] | Potency (Aromatase (Homo sapiens))

CCOC(=O)c1ccccc1C
inactive: Potency [1] | Potency [2] | outcome [3] | Potency [4] | Potency [5] | Potency [6] | Potency [7] | Potency [8] | Potency [9] | Potency (Aromatase (Homo sapiens))

O=C1NCCN1
inactive: Potency [1] | Potency [2] | outcome [3] | Potency [4] | Potency [5] | Potency [6] | Potency [7] | Potency [8] | Potency [9] | Potency (Aromatase (Homo sapiens))

CCCCC(CC)COC(=O)COc1ccc(Cl)cc1C (centres undefined)
inactive: Potency [1] | Potency [2] | outcome [3] | Potency [4] | Potency [5] | Potency [6] | Potency [7] | Potency [8] | Potency [9] | Potency (Aromatase (Homo sapiens))

COC(=O)CC(=O)C(C)(C)C
inactive: Potency [1] | Potency [2] | outcome [3] | Potency [4] | Potency [5] | Potency [6] | Potency [7] | Potency [8] | Potency [9] | Potency (Aromatase (Homo sapiens))

CC(C)(CCl)c1ccccc1
inactive: Potency [1] | Potency [2] | outcome [3] | Potency [4] | Potency [5] | Potency [6] | Potency [7] | Potency [8] | Potency [9] | Potency (Aromatase (Homo sapiens))

O=C(O)c1cccc(O)c1
inactive: Potency [1] | Potency [2] | outcome [3] | Potency [4] | Potency [5] | Potency [6] | Potency [7] | Potency [8] | Potency [9] | Potency (Aromatase (Homo sapiens))

O=S1OCCO1
inactive: Potency [1] | Potency [2] | outcome [3] | Potency [4] | Potency [5] | Potency [6] | Potency [7] | Potency [8] | Potency [9] | Potency (Aromatase (Homo sapiens))

CC(C)OCC1CO1 (centres undefined)
inactive: Potency [1] | Potency [2] | outcome [3] | Potency [4] | Potency [5] | Potency [6] | Potency [7] | Potency [8] | Potency [9] | Potency (Aromatase (Homo sapiens))

CCn1cc(C(=O)O)c(=O)c2cc(F)c(N3CCNCC3)nc21
inactive: Potency [1] | Potency [2] | outcome [3] | Potency [4] | Potency [5] | Potency [6] | Potency [7] | Potency [8] | Potency [9] | Potency (Aromatase (Homo sapiens))

COCCOC
inactive: Potency [1] | Potency [2] | outcome [3] | Potency [5] | Potency [9]

Brc1cc(-c2ccc(Br)c(Br)c2Br)cc(Br)c1Br
active: Potency [2] 26.9 µM
inactive: Potency [1] | outcome [3] | Potency [5] | Potency [6] | Potency [7] | Potency [8] | Potency [9] | Potency (Aromatase (Homo sapiens))

C[N+](C)(C)CCOC(N)=O
inactive: Potency [1] | Potency [2] | outcome [3] | Potency [5] | Potency [9] | Potency (Aromatase (Homo sapiens))

Cc1ccccc1N1C(=O)c2cc(S(N)(=O)=O)c(Cl)cc2NC1C (centres undefined)
inactive: Potency [1] | Potency [2] | outcome [3] | Potency [5] | Potency [9] | Potency (Aromatase (Homo sapiens))

Cc1cnc(C)c(C)n1
inactive: Potency [1] | Potency [2] | outcome [3] | Potency [5] | Potency [9] | Potency (Aromatase (Homo sapiens))

C[N+]1(C)CCC(=C(c2ccccc2)c2ccccc2)CC1
inactive: Potency [1] | Potency [2] | outcome [3] | Potency [5] | Potency [9] | Potency (Aromatase (Homo sapiens))
